Bioassay records from PubChem BioAssay.
Tau FP inhib: inhibitors of human tau fibril formation; 280,000 tested, 0.39% active; Potency, µM (top dose mostly 57.7 µM), without a hit: top-dose activity, negative = inhibition, usual class: inhibitors; K18 P301L tau heparin fibrillization, Alexa594 FP, 6 h; AID 1468; active = well fitted curve in the direction sought with a large enough effect; inconclusive = small, poorly fitted or top-dose-only effect, or another doubt; inactive = no such curve, though single readings can be large; an effect the other way counts as inactive or inconclusive; note: nearly all actives have a fitted effect of over 55% in size
Target sequence (P10636 561-689 P618L limits assumed): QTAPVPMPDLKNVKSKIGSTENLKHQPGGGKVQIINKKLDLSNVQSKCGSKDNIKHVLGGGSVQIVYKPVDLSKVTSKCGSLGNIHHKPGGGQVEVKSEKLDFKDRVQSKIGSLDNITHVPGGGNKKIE
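Steps: dispense K18 P301L tau (15 uM plus 0.24 uM Alexa 594 tracer, final) in pH 7 sodium acetate; add compound; add heparin (20 uM final); incubate 6 hr, 37 C; add ThT (30 uM final); after 1 hr ambient, read FP.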
Tau fluor cs: counter-screen for tau fibril formation inhibitors | tau K18 P301L Alexa594 fluorescence, heparin fibrillization | Potency, µM (series often up to 57.7 µM), inactives show at the highest dose activity change, negative = decrease | 280,000 tested, 0.93% active | AID 1463; active = well fitted curve in the direction sought with a large enough effect; inconclusive = small, poorly fitted or top-dose-only effect, or another doubt; inactive = no such curve, though single readings can be large; an effect the other way counts as inactive or inconclusive; note: nearly all actives have a fitted effect of over 55% in size
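Human tau K18 P301L (15 uM unlabeled, 0.24 uM Alexa 594-labeled) in 100 mM sodium acetate pH 7 with 20 uM heparin, 6 hr at 37 C. ThT 30 uM added, 1 hr ambient; Alexa 594 FP and total fluorescence read at 555/632 nm.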
HPGD inh: HPGD (human) dehydrogenase inhibition. Potency, µM, without a hit: top-dose activity change, negative = inhibition, most hits filed as inhibitors. P15428. purified HPGD, NADH fluorescence kinetic, PGE2 substrate. 150,000 tested, 4.3% active
Target sequence (P15428 whole entry, looked up): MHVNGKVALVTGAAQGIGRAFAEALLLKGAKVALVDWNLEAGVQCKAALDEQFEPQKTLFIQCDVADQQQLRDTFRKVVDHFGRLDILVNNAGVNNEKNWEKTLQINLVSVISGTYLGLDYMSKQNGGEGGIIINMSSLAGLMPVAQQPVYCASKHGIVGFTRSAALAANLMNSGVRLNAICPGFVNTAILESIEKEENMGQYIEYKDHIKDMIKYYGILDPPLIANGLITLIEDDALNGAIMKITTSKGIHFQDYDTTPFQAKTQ
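NADH formation kinetics: reaction with 30 uM PGE2 and 1 mM NAD+ (final), 20 nM enzyme, Tris-HCl pH 8 with Tween 20, after 15 min compound preincubation at room temperature. Fluorescence change, last versus first of five reads.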
JMJD2E inh: blocks human JMJD2E demethylase activity; B2RXH2; JMJD2E catalytic domain, FDH-coupled NADH fluorescence (FDH is formaldehyde dehydrogenase); 230,000 tested, 1.6% active; Potency, µM (top dose mostly 57.1 µM), for inactives: top-dose activity change, negative = inhibition, most hits filed as inhibitors;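 note: 0% = wells with enzyme and -100% = buffer wells without enzyme; nearly all actives have a fitted effect of over 50% in size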
Target sequence (B2RXH2 1-337 limits assumed): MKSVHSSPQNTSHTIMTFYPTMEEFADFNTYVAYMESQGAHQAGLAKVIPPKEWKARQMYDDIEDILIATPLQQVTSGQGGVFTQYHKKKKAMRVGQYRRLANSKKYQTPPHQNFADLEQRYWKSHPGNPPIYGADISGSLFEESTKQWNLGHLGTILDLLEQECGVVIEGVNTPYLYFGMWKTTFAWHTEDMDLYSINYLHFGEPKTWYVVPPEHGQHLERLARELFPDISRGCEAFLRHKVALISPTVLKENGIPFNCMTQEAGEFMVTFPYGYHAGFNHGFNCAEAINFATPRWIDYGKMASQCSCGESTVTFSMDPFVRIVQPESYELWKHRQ
ALDH1A1 block: ALDH1A1 (human) enzyme inhibition; Purified ALDH1A1, NADH fluorescence, propionaldehyde substrate; Potency, µM (highest dose often 75.3 µM), inactives show at the highest dose activity, negative = inhibition, actives largely listed as inhibitors; 220,000 tested, 7.3% active;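 note: plate controls were no enzyme wells and a reference inhibitor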
Tau ThT inhib: inhibitors of human tau fibril formation, thioflavin T binding | recombinant tau K18 P301L (four-repeat tau fragment), heparin-induced fibrillization, ThT fluorescence | 270,000 tested, 2.1% active | Potency, µM (series often up to 57.4 µM), for the others: at the top dose activity, negative = inhibition, usual class: inhibitors | P10636 | AID 1460; active = well fitted curve in the direction sought with a large enough effect; inconclusive = small, poorly fitted or top-dose-only effect, or another doubt; inactive = no such curve, though single readings can be large; an effect the other way counts as inactive or inconclusive; note: nearly all actives have a fitted effect of over 55% in size
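Aggregation was driven by heparin (20 uM final) acting on recombinant tau […] bearing P301L in 100 mM sodium acetate pH 7; fibrils were detected with Thioflavin T.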
* hit, by the source's call; u = inconclusive; x = not tested or not shown; [ ] = dose if it differs, or a comment. This is a sample that favours compounds with a hit; in the whole collection about 9.9% have one here. Unless noted, calls come from the whole dose curve; as a rule, active = well fitted inhibition curve with a large enough effect (not every such curve was filed as active); inconclusive = small, poorly fitted or top-dose-only effect, or another doubt; inactive = no such curve, though single readings can be large or run the other way. Unless noted, % is set by controls: 0 for no effect and ±100 for the full control effect; potency is the fitted concentration of half-maximal effect.

SMILES	Tau FP inhib	Tau fluor cs	HPGD inh	JMJD2E inh	ALDH1A1 block	Tau ThT inhib
Cc1ccc(C(O)(COC(=O)C(C)C)COC(=O)C(C)C)c(O)c1	1.0%	-19.2%	x	-6.2%	7.94µM*	u
CCCCn1c(O)c(N=Nc2ccccn2)c2ccccc21	-7.6%	-18.6%	-8.3%	3.6%	u	u
O=C(Nc1ccccc1)c1cc([N+](=O)[O-])ccc1Cl	8.0%	u	-20.0%	-4.1%	-7.8%	u
COc1cc(C)ccc1OCCCOc1c(Cl)cccc1Cl	6.3%	1.6%	11.2µM*	2.7%	-9.9%	6.6%
O=[N+]([O-])c1nn(-c2ccc3c(c2)OCCO3)n(O)c1=Nc1ccc(Cl)cc1	u	u	-3.4%	-1.0%	u	14.1µM*
CCn1cc(CNC(=S)Nc2cccc3ccccc23)cn1	-5.7%	3.9%	x	u	6.31µM*	3.9%
O=C(N/N=C/c1c(O)n(-c2ccccc2Cl)c(=O)c2ccccc12)c1cccnc1	8.5%	-8.5%	x	u	14.1µM*	-15.3%
CSc1cccc(NC(=O)/C=C/c2ccccc2)c1	u	u	-9.9%	-2.6%	-2.6%	10.1%
COc1ccc(NS(=O)(=O)c2ccc3[nH]c4c(c3c2)CCCC4)cc1Cl	-12.7%	8.91µM*[quencher]	x	x	x	-12.7%
CCC1=C2CC[C@H]3C(=O)N(CC(=O)OC)C(=O)[C@H]3[C@H]2[C@@]2(Cc3ccccc3)C(=NCCc3c[nH]c4ccccc34)OC(=O)N2C1=O	6.0%	u	-0.7%	-6.6%	-6.8%	u
Cc1ccc(N2C(S)=C(C#N)C(=O)NC2c2cccs2)cc1 (stereo not given)	2.5%	9.7%	22.4µM*	10.2%	2.9%	16.2%
COc1cc2[nH]c(=S)n(C3CC3)c(=O)c2cc1OC	5.6%	6.7%	x	-21.9%	28.2µM*	2.0%
O=C(NCc1cccc(F)c1)C1CCN(c2nc3ccccc3nc2C(F)(F)F)CC1	-17.0%	-11.9%	x	x	x	9.3%
C=C(C)C1CC=C(C)/C(=N\NC(=O)CCc2ccccc2)C1 (stereo not given)	2.8%	1.6%	-3.1%	4.3%	1.4%	-1.7%
CCn1cc(C(=O)NC(=S)Nc2cccc(O)c2)cn1	-1.7%	-10.5%	-9.4%	0.6%	-1.2%	-13.1%
CCOc1nc(-c2ccc(C)cc2)ccc1-c1noc(-c2cccnc2)n1	1.7%	-7.7%	u	4.47µM*	u	-14.6%
O=C(CN1CCN(c2ccc(O)cc2)CC1)Nc1cc(S(=O)(=O)N2CCCC2)ccc1Cl	-2.2%	u	x	u	14.1µM*	u
Cc1ccc(NC(=O)c2ccc(-c3nn(C)c(=O)c4ccccc34)cc2)cc1	-7.8%	-28.6%	17.8µM*	-0.8%	-15.4%	-7.5%
Cc1nn(C(=O)c2ccc(Cl)cc2)c(C)c1S(=O)(=O)N1CCCCCC1	13.5%	2.1%	x	x	x	u
COc1ccc(CNC(=O)CCS(=O)(=O)c2cc(Br)cc3c2N(C(=O)C2CC2)CC3)cc1	7.2%	-3.5%	x	x	x	-7.6%
Cc1ccc(C)c(NC(=S)NCC(c2ccccc2)N(C)C)c1 (stereo not given)	1.5%	7.8%	x	-2.9%	0.7%	2.7%
Cc1cc(-c2ccc(S(=O)(=O)NCc3ccccc3Cl)s2)on1	u	-28.0%	x	x	x	-2.6%
Cn1c(=O)c2c(nc(Oc3ccccc3Cl)n2Cc2ccc(C#N)cc2)n(C)c1=O	-16.0%	-8.9%	x	x	x	-3.9%
CCCCN=c1scc(-c2ccc3c(c2)NC(=O)CO3)n1N=C1CCCC1	16.6%	u	u	-1.1%	3.16µM*	u
Cc1ccc(C)c(NC(=O)Cn2cc(S(=O)(=O)N3CCCC3)c(S(=O)(=O)N3CCCC3)c2)c1	-1.8%	-11.4%	x	x	x	0.2%
SMILES	Tau FP inhib	Tau fluor cs	HPGD inh	JMJD2E inh	ALDH1A1 block	Tau ThT inhib
CCOC(=O)c1sc(NC(=O)c2cccc(S(=O)(=O)N(CC)CC)c2)cc1C	u	u	10.6%	u	12.1%	-3.7%
C=CCN1C(=O)S/C(=C/c2ccsc2)C1=O	1.2%	1.7%	-24.1%	0.8%	12.6µM*	5.4%
O=C(c1ccccc1)N1CCN(c2ncnc3c2cnn3-c2ccccc2)CC1	-6.5%	-11.6%	-8.5%	-7.2%	u	u
O=C(Nc1ccccc1C(F)(F)F)N1CCN(c2ccccn2)CC1	1.5%	4.2%	x	u	-7.7%	6.3%
CC(C)C(=O)NC1CC(=O)N(c2ccc3c(c2)OCCO3)C1 (stereo not given)	-8.1%	-6.9%	x	x	x	-13.7%
Cn1c(=O)cc(SCC(=O)N2CCCC2)c2ccccc21	-1.3%	-1.1%	15.8µM*	-9.6%	u	-3.7%
O=C(/C=C/c1ccc2c(c1)OCO2)c1cccs1	5.6%	-3.8%	u	22.4µM*	u	u
O=C(O)c1nnsc1-c1ccc(-c2snnc2C(=O)O)cc1	x	x	-21.7%	x	3.98µM*	x
O=C(NC(=S)Nc1cccc(Cl)c1N1CCCC1)c1ccc(-c2cccc([N+](=O)[O-])c2)o1	-2.6%	-18.9%	-23.9%	6.4%	28.2µM*	u
CCc1nnc(SCC(=O)NC2CCCCC2)nc1CC	-1.6%	4.0%	u	-5.5%	u	-1.1%
O=C(COc1ccc(Cl)cc1)OCc1csc(Nc2ccccc2)n1	11.5%	14.1µM*[quencher]	-15.1%	-1.9%	-0.5%	u
CC(OC(=O)c1cccnc1)C(=O)NCc1ccc2c(c1)OCO2 (stereo not given)	0.7%	-1.9%	x	-6.2%	-1.0%	-3.6%
O=C(O)c1cccnc1SC1CC(=O)N(c2cccc(C(F)(F)F)c2)C1=O (stereo not given)	-3.9%	3.8%	-16.1%	1.3%	12.6µM*	3.6%
C=CCn1c(SCc2ccccc2)nc2scc(-c3ccc(C)o3)c2c1=O	-0.1%	-10.6%	-11.1%	5.2%	u	-12.1%
COc1ccccc1OCC(=O)N/N=C/C=C/c1ccc([N+](=O)[O-])o1	-4.4%	-20.6%	-4.4%	-4.2%	-6.6%	14.1µM*
CC(C)Oc1ccc(CNC(=O)Cn2c(-c3cccs3)cc3ccccc32)cc1	-5.6%	-1.9%	x	x	x	7.4%
O=[N+]([O-])c1ccc(NNC(=S)Nc2ccc(F)cc2)cc1	2.3%	u	22.4µM*	-18.9%	1.26µM*	12.6µM*
Cc1ccc(OCCn2c(=S)[nH]c3c(N)ncnc32)cc1	9.0%	-20.9%	x	-15.2%	7.94µM*	-9.0%
Cc1cc(S(=O)(=O)Nc2ccc3c(c2)COC3=O)ccc1F	-1.7%	-8.0%	x	u	u	-8.2%
COc1ccc(CCNC(=O)c2ccc3c(c2)CCN3S(=O)(=O)c2ccc(C)cc2)cc1OC	-1.3%	-23.5%	x	x	x	-3.7%
CCOC(=O)N1CCC(N2Cc3cccc(C(=O)NCc4ccc(OC)cc4)c3C2=O)CC1	6.4%	-0.2%	-7.8%	2.0%	20µM*	4.9%
